This is an account of results in PubChem BioAssay (NCI).

Compounds without any hit were thinned out: in the full panel of roughly 83,000, 20% have a hit.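 Growth was measured after 48 h exposure to one concentration of compound in 96-well plates. Values under 10 count as active.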 A number with no mark means an inactive call. Calls of active or inactive are those of the source.

Holding throughout (assay): NCI-60 one-dose screen, 48 h (100 = growth as untreated, 0 = no growth, -100 = all killed)
One assay has as its system HT29 colon. To be noted: 10 µM unless noted.
Another assay has as its system SNB-75 CNS. Particulars: 10 µM unless noted.
The next assay has as its system SNB-19 CNS. To be noted: 10 µM unless noted.
The test system of another assay is U251 CNS. To be noted: 10 µM unless noted.
For another assay, the system named is PC-3 prostate. Particulars: 10 µM unless noted.
The next assay deals with SK-MEL-5 melanoma. Particulars: 10 µM unless noted.
The next assay has as its system UACC-62 melanoma. Particulars: 10 µM unless noted.
The next assay relates to LOX IMVI melanoma. To be noted: 10 µM unless noted.
For another assay, the system named is SK-MEL-28 melanoma. Particulars: 10 µM.
The test system of a further assay is SK-MEL-2 melanoma. To be noted: 10 µM unless noted.
Another assay deals with SN12C renal. To be noted: 10 µM unless noted.
Another assay concerns UO-31 renal. Particulars: 10 µM unless noted.
Another assay relates to TK-10 renal. To be noted: 10 µM unless noted.
The test system of another assay is ACHN renal. Particulars: 10 µM unless noted.
The subject of another assay is CAKI-1 renal. To be noted: 10 µM unless noted.
The test system of a further assay is A498 renal. Particulars: 10 µM unless noted.
The next assay concerns CCRF-CEM leukemia. To be noted: 10 µM unless noted.
The next assay concerns MOLT-4 leukemia. Particulars: 10 µM unless noted.
Another assay concerns SR leukemia. To be noted: 10 µM unless noted.

Turning to `COc1ccc(-c2cc(=O)c3c(OC)c4ccoc4c(/C=C/C=O)c3o2)cc1`, the growth in the assay on HT29 colon is 79.1%; in the assay on SNB-75 CNS, -1.37% (active); with SNB-19 CNS it was 49%; in the assay on U251 CNS, 16.4%; with PC-3 prostate it was 21.3%; in the assay on SK-MEL-5 melanoma it was 32.1%. The growth in the assay with UACC-62 melanoma was 67.1%; in the assay on LOX IMVI melanoma, -11.8% (active); in the assay with SK-MEL-28 melanoma, 89.1%; with SK-MEL-2 melanoma, 75.4%; in the assay on SN12C renal it was 13%; in the assay on UO-31 renal, 44.1%. Also, the growth in the assay with TK-10 renal was 68.7%; in the assay with ACHN renal, 75.4%; in the assay with CAKI-1 renal it was 95.1%; with A498 renal, 78.8%; with CCRF-CEM leukemia, 0.782% (active); in the assay with MOLT-4 leukemia, -8.67% (active). Besides, the growth in the assay with SR leukemia is -8.77% (active).

As for `Cc1ccc(CN2CCC(C(=O)Nc3ccc(-c4cc5ccccc5[nH]4)cc3)CC2)o1`, the growth in the assay with HT29 colon is 57.1%; in the assay with SNB-75 CNS it was 100%; in the assay on SNB-19 CNS, 80%; in the assay on U251 CNS, 39.8%; with PC-3 prostate, 2.12% (active); in the assay with SK-MEL-5 melanoma it was 50.4%. In addition, the growth in the assay on UACC-62 melanoma is 72.1%; in the assay with LOX IMVI melanoma, 42.2%; in the assay with SK-MEL-28 melanoma, 85.1%; with SK-MEL-2 melanoma, 88.4%; in the assay on SN12C renal, 60.7%; in the assay on UO-31 renal it was 47.5%. Besides, the growth in the assay on TK-10 renal is 73%; in the assay on ACHN renal, 44.3%; with CAKI-1 renal, 71.7%; in the assay on A498 renal it was 4.02% (active); with CCRF-CEM leukemia, 8.89% (active); in the assay on MOLT-4 leukemia it was -4.18% (active). Moreover, in the assay with SR leukemia, the growth was 14.1%.

In the case of `CC1=C(CC(=O)c2cccc([N+](=O)[O-])c2)C(=O)c2ccccc2C1=O`, the growth with HT29 colon is 106%; in the assay on SNB-75 CNS, -84.6% (active); in the assay with SNB-19 CNS, 13%; with U251 CNS, -81% (active); with PC-3 prostate it was 42.8%; with SK-MEL-5 melanoma, 4.78% (active). For the same molecule, the growth in the assay on UACC-62 melanoma is -50.8% (active); in the assay on LOX IMVI melanoma it was -51.9% (active); with SK-MEL-28 melanoma, -89.9% (active); in the assay with SK-MEL-2 melanoma, -36.2% (active); in the assay with SN12C renal, -36% (active); in the assay with UO-31 renal it was -64.3% (active). For the same molecule, the growth in the assay on TK-10 renal was -43.1% (active); with ACHN renal, 13.8%; in the assay on CAKI-1 renal, -28.1% (active); with A498 renal, 68%; with CCRF-CEM leukemia, 4.59% (active); in the assay on MOLT-4 leukemia it was 36.5%. Besides, in the assay on SR leukemia, the growth was -46.1% (active).

In the case of `COc1ccc(-c2nsc3c2NC(=O)CC3c2ccsc2)cc1` (stereo unspecified), the growth is 0.633% (active) in the assay on HT29 colon; 10.4% with SNB-75 CNS; 50% in the assay on SNB-19 CNS; 20.4% with U251 CNS; 24.3% in the assay on PC-3 prostate; 22% with SK-MEL-5 melanoma. The growth in the assay on UACC-62 melanoma was 24.9%; in the assay with LOX IMVI melanoma, 33.4%; in the assay with SK-MEL-28 melanoma, 42.7%; with SK-MEL-2 melanoma, 45.5%; with SN12C renal, 41.9%; in the assay with UO-31 renal, 45%. Also, the growth in the assay on TK-10 renal was 53.2%; in the assay on ACHN renal it was 41.9%; in the assay on CAKI-1 renal it was 27.6%; with A498 renal it was 0.156% (active); in the assay with CCRF-CEM leukemia it was -7.06% (active); in the assay with MOLT-4 leukemia, 17.5%. Further, the growth in the assay on SR leukemia was 19.2%.

For the molecule `N#C/C(=C1\SC(=O)CN1c1ccccc1)c1nc2ccccc2s1`, the growth was 108% in the assay with HT29 colon; 88.7% in the assay with SNB-75 CNS; 94.3% with SNB-19 CNS; 91.9% with U251 CNS; 92% in the assay with PC-3 prostate; 93.3% in the assay on SK-MEL-5 melanoma. The growth in the assay with UACC-62 melanoma is 91.1%; in the assay with LOX IMVI melanoma it was 88.3%; in the assay on SK-MEL-28 melanoma, 106%; with SK-MEL-2 melanoma, 86.1%; with SN12C renal, 91%; with UO-31 renal it was 53.2%. Also, the growth was 135% in the assay with TK-10 renal; 93.6% with ACHN renal; 89.9% in the assay on CAKI-1 renal; 82.4% in the assay on A498 renal; 84.4% in the assay on CCRF-CEM leukemia; 84.2% in the assay with MOLT-4 leukemia. Moreover, in the assay with SR leukemia, the growth is 76.4%.

Turning to `Brc1ccc(Nc2nc3ccccc3nc2Nc2ccc(Br)cc2)cc1`, the growth in the assay on HT29 colon was -46.1% (active); with SNB-75 CNS it was -7.54% (active); in the assay on SNB-19 CNS, 16.6%; in the assay with U251 CNS, -58.5% (active); in the assay with PC-3 prostate it was -0.436% (active); with SK-MEL-5 melanoma it was -85.6% (active). Further, the growth with UACC-62 melanoma was -16.2% (active); in the assay with LOX IMVI melanoma, -87% (active); with SK-MEL-28 melanoma it was -44.2% (active); in the assay with SK-MEL-2 melanoma, -58% (active); in the assay with SN12C renal, -9.63% (active); in the assay with UO-31 renal it was -25.7% (active). For the same molecule, the growth was -55.4% (active) with TK-10 renal; 4.91% (active) in the assay on ACHN renal; -16.3% (active) in the assay with CAKI-1 renal; -18.1% (active) with A498 renal; -15% (active) in the assay with CCRF-CEM leukemia; -21.4% (active) in the assay with MOLT-4 leukemia. Further, in the assay with SR leukemia, the growth is -23.5% (active).

Turning to `O=C(NC1CCN(Cc2ccccc2)CC1)c1cc(C(=O)NC2CCN(Cc3ccccc3)CC2)cc(C(=O)NC2CCN(Cc3ccccc3)CC2)c1`, the growth in the assay with HT29 colon is 75%; with SNB-75 CNS, 68%; with SNB-19 CNS it was 85.7%; in the assay on U251 CNS it was 72.4%; in the assay on PC-3 prostate, 74.4%; in the assay with SK-MEL-5 melanoma it was 85.2%. The growth with UACC-62 melanoma is 84.9%; with LOX IMVI melanoma, -69.6% (active); in the assay with SK-MEL-28 melanoma it was 95.6%; in the assay on SK-MEL-2 melanoma it was 73.6%; in the assay with SN12C renal it was 69.2%; in the assay on UO-31 renal it was -29.8% (active). Moreover, the growth with TK-10 renal was 80.8%; with ACHN renal, 94.5%; in the assay with CAKI-1 renal, 12.2%; with A498 renal, 96.1%; in the assay on CCRF-CEM leukemia, 2.34% (active); in the assay with MOLT-4 leukemia, 45.8%. The growth in the assay on SR leukemia is 20.1%.

With `FC(F)(F)c1cccc(CNC2CCN(CCc3ccccc3)CC2)c1`, the growth in the assay with HT29 colon was 46.9%; in the assay on SNB-75 CNS it was 71.2%; with SNB-19 CNS, 91.7%; with U251 CNS, 77.4%; in the assay with PC-3 prostate it was 25.2%; with SK-MEL-5 melanoma, 90%. The growth in the assay on UACC-62 melanoma was 86.4%; in the assay with LOX IMVI melanoma, 56%; in the assay with SK-MEL-28 melanoma, 85.1%; with SK-MEL-2 melanoma it was 91%; with SN12C renal, 85.4%; with UO-31 renal it was 56.3%. Besides, the growth with TK-10 renal was 79.8%; in the assay on ACHN renal, 90.7%; with CAKI-1 renal it was 60.2%; in the assay on A498 renal, 60.4%; in the assay with CCRF-CEM leukemia it was 13.2%; in the assay on SR leukemia, 29.3%.
